Out of some 360,000 compounds screened, about 2,200 (0.61%) were called active.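 Rule for the calls: active = inhibition above a per-plate cutoff, the plate's mean sample inhibition plus 3 SD (cut at about 24% in these data); inactive = the rest.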 Many of the other results were omitted from the sample, so actives are more common in it than they were.
Assay: nonselective inhibitors of ATP calcium response in CHO-K1, primary screen, counter-screen for M1 antagonist project, cell-based, Fluo-8 calcium fluorescence, full deck, 1536-well (AID 602250);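 note: 0% = DMSO plus EC80 ATP and 100% = DMSO alone without ATP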
Settings: CHO-K1 parental, ATP-induced calcium, Fluo-8 fluorescence; at 3 µM; hits give high values

SMILES	inhibition
CCCCn1c(=S)[nH]c2cc(S(=O)(=O)N3CCCCC3)ccc21	-12.6% (inactive)
COCCn1c(Cc2cccn2C)nnc1SCC(=O)Nc1nccs1	-7.19% (inactive)
COc1ccc2c(c1)C=CC1(O2)N(CCO)c2ccccc2C1(C)C (configuration not stated)	-4.71% (inactive)
O=S(=O)(Nc1ccc2nc(-c3ccco3)[nH]c2c1)c1ccccc1	-1.24% (inactive)
CC(=O)c1c(C)[nH]c(C(=O)COC(=O)CCOc2ccc(C)cc2)c1C	4.03% (inactive)
CN(Cc1ccc(F)cc1)C(=O)COc1ccc2ccccc2c1	-15.2% (inactive)
OC(CN=c1sc2ccccc2n1CC(O)COc1ccccc1)COc1ccccc1 (configuration not stated)	62.5% (active)
CCNC(=S)NNC(=O)Cc1ccccc1	32.5% (active)
CCn1c(CNC(=O)c2cc(OC)c(OC)c(OC)c2)cc2cc(C)ccc21	36.1% (active)
CSc1nsc(SCC(=O)Nc2cc(C(=O)O)ccc2C)n1	-5.18% (inactive)
Cc1nn(Cc2ccc(Cl)c(Cl)c2)c(C)c1NC(=O)c1cc(C2CC2)on1	-3.24% (inactive)
COC(=O)c1ccc(C(=O)NC2CC(C)(C)Cc3c2cnn3-c2ccc(F)cc2)nc1 (configuration not stated)	-7.53% (inactive)
O=C(COc1ccc(F)cc1)N(CC1=CCS(=O)(=O)C1)c1ccccc1	-14.8% (inactive)
CCN(CC(=O)NCc1cccs1)C(=O)/C=C/c1ccc(C)cc1	-10.9% (inactive)
CN(c1ccccc1)S(=O)(=O)c1ccc(Cl)c(C(=O)OCC(N)=O)c1	4.64% (inactive)
C=CCO/N=C(\C)c1c(O)c(C)c(-c2ccccc2)n(-c2ccccc2)c1=O	28% (active)
O=C(Nc1ccc(Cl)cc1)c1csc([C@H]2C[C@H](O)[C@@H](CO)O2)n1	20.1% (inactive)
CCN(CC)CC(=O)Nc1sc2c(c1C(=O)c1ccccc1C)CCC2	3.09% (inactive)
N#CC1(Nc2ccc3c4c(cccc24)CC3)CCCCC1	35.7% (active)

SMILES	inhibition
Cc1ccccc1-c1nc(C#N)c(NCc2ccco2)o1	28.1% (active)
O=C(O)CCCCc1nc2ccccc2s1	33.5% (active)
COc1ccc(N2CCN(C(=O)CNC(=O)c3ccc(C(C)(C)C)cc3)CC2)cc1	9.5% (inactive)
CCCCC(=O)NCc1ccc(F)cc1	-1.22% (inactive)
COc1ccc2cc(C(=O)NCC3CCCO3)[nH]c2c1 (configuration not stated)	-13.7% (inactive)
CCOC(=O)C1(CCOC)CCN(Cc2cc3ccccc3s2)CC1	-9.7% (inactive)
CC[C@]12c3[nH]c4ccc(OC)cc4c3CCN1C(=O)C(CC(=O)NCCN1CCOCC1)C[C@@H]2C(=O)N1CCN(C(=O)C2CC2)CC1 (some centres not stated)	-4.64% (inactive)
COc1cccc(N2CCN(C(=O)C3CCCN(S(=O)(=O)c4cnc[nH]4)C3)CC2)c1 (configuration not stated)	2.59% (inactive)
Clc1cc(NC2CCCCC2)ncn1	0.49% (inactive)
CCc1ccccc1NC(=O)c1ccc2c(c1)CCN2S(C)(=O)=O	4.89% (inactive)
O=C(NCCN=C1NS(=O)(=O)c2ccccc21)c1ccc(S(=O)(=O)N2CCOCC2)cc1	2.91% (inactive)
Cc1cccn2c(=O)c(/C=C(\C#N)S(=O)(=O)c3ccc(Cl)cc3)c(N3CCC(C(N)=O)CC3)nc12	-14.1% (inactive)
O=[N+]([O-])c1ccc2c(c1)C(O)n1nc(-c3ccccc3)nc1S2 (configuration not stated)	-21.9% (inactive)
CC1=C(C(=O)N(C)C)CC(CC(=O)NCCN2CCOCC2)C(=O)N1Cc1ccccc1 (configuration not stated)	-3.35% (inactive)
COc1cc(C(=O)NCc2cc3cc(Cl)ccc3n2C)cc(OC)c1OC	-7.3% (inactive)
Cc1ccc(NC(=O)[C@H](Cc2ccccc2)NC(=O)C2CCNCC2)cc1	-21.4% (inactive)
COc1ccc(COCCN2CCN(S(=O)(=O)c3ccccc3)CCC2=O)cc1	-8.23% (inactive)
O=C1c2cccc3c([N+](=O)[O-])ccc(c23)C(=O)N1CC1CCCO1 (configuration not stated)	24.2% (active)
Nc1ccc2nn(-c3ccc(Cl)cc3)nc2c1	-10.4% (inactive)

SMILES	inhibition
CN(C(=O)CN1C(=O)NC(C)(CCc2ccccc2)C1=O)c1ccccc1 (configuration not stated)	-3.27% (inactive)
CCCC(=O)N1CCC1(C)C(=O)Nc1ccc(-n2cncn2)cc1 (configuration not stated)	-6.21% (inactive)
O=C(O)/C=C/c1ccc(S(=O)(=O)N2CCCCCC2)cc1	-2.18% (inactive)
CCC(=O)N1c2ccc(S(=O)(=O)NCc3ccco3)cc2CC1C (configuration not stated)	-18.4% (inactive)
NC(=O)c1ncn([C@@H]2O[C@H](CN=C3NS(=O)(=O)c4ccccc43)[C@@H](O)[C@H]2O)n1	-7.18% (inactive)
Cc1noc(C)c1S(=O)(=O)Nc1cc(C(F)(F)F)ccc1N1CCOCC1	3.45% (inactive)
Cc1cc(NC(=O)Nc2c[nH]c(=O)[nH]c2=O)ccc1Br	-4.71% (inactive)
CCOC(=O)[C@H]1[C@H]2COc3ccc(Br)cc3[C@@H]2N2C(=O)CN(C)C(=O)[C@@]12C	-3.65% (inactive)
Cc1cc2oc(=O)cc(CN(C)Cc3ccccc3)c2cc1Cl	6.2% (inactive)
Cc1cccc(CSc2nc3c(c(=O)n2C)SCC3)c1	27.6% (active)
Cc1ccc(CNC(=O)CCNS(=O)(=O)c2cccc3nonc23)cc1	-10.2% (inactive)
O=C(NNC(=S)NCc1ccccc1)c1ccc(OC(F)F)cc1	-9.25% (inactive)
CC(C)(C)OC(=O)C[C@@H]1C/C=C\C[C@@H](CC(=O)NCCO)C(=O)N[C@H](Cc2c[nH]c3ccccc23)COC1=O	-11.8% (inactive)
CCOC(=O)COc1cc(OCC(=O)OCC)c2c(=O)cc(-c3ccccc3)oc2c1	-13.4% (inactive)
Cc1ccc(OCc2cc(C(=O)N(C)CCn3ccnc3C)no2)cc1C	-1.34% (inactive)
COc1ccc(NS(=O)(=O)c2ccc(Oc3c(C#N)cccc3C#N)cc2)cc1	49.1% (active)
CCOC1CCCCC1NS(=O)(=O)c1ccc(Cl)cc1 (configuration not stated)	38.7% (active)
Cc1cc(NCc2ccco2)n2c(nc3ccccc32)c1C#N	-0.52% (inactive)
COc1ccc(CCNc2ncnc3nc[nH]c23)cc1OC	10.8% (inactive)
